# Publication PMC7862700, “An all-to-all approach to the identification of sequence-specific readers for epigenetic DNA modifications on cytosine”
# Key:
# Assay in all cases: DAPPL (digital affinity profiling via proximity ligation, sequencing); 10 mM Tris-HCl pH 7.5, 50 mM NaCl, 1 mM DTT, 4% glycerol, room temperature, 30 min; GST-TFs on glutathione beads, 16-mer random dsDNA library, 0.1% formaldehyde crosslink after washing; high values mean tight binding
# FLI1 = target: T1, FLI1 (Homo sapiens, UniProt Q01543 1-452); conditions: protein: recombinant; tags: N-terminal GST; dsDNA, one strand shown
# T1 sequence: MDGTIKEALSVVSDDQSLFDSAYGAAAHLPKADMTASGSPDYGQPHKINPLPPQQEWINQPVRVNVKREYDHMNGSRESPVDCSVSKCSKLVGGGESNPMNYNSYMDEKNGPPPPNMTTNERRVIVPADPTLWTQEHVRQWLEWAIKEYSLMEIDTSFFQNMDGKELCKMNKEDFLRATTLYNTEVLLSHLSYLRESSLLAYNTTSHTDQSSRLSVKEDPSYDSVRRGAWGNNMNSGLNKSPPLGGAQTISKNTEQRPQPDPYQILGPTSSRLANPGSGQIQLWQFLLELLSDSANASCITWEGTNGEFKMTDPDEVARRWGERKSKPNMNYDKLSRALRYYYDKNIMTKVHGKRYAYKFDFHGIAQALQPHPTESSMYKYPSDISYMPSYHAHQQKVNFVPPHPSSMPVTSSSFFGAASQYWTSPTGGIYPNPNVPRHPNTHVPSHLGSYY
# How it was run: (§1)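 Human transcription factors fused to GST were expressed in yeast, captured on glutathione beads, given DNA barcodes and pooled with a GST-only negative control. Pools were incubated with 200 nmole of a 16-mer random double-stranded DNA library in Tris/NaCl/DTT/glycerol buffer at room temperature for 30 min. They were then washed, crosslinked with 0.1% formaldehyde, proximity-ligated (BsaI/T4 ligase, 1 h, 37 °C), PCR-amplified and sequenced on an Illumina NextSeq500. Binding signal is each 6-mer's read frequency for a factor divided by its frequency for the GST control.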
# ELK1 = target: T2, ELK1 (Homo sapiens, UniProt P19419 1-428); conditions: protein: recombinant; tags: N-terminal GST; dsDNA, one strand shown
# T2 sequence: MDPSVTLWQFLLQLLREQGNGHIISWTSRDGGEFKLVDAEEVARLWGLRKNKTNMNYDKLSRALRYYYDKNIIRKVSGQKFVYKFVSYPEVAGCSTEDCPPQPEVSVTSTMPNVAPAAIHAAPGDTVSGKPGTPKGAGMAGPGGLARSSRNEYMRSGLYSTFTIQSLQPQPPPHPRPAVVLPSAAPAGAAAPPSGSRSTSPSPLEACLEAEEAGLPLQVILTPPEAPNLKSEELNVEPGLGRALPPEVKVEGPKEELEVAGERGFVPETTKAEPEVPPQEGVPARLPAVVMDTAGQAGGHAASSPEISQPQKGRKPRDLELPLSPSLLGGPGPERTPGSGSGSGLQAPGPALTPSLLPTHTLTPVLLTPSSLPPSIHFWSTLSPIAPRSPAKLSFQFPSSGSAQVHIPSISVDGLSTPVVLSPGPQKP
# How it was run: as §1
# GABPA = target: T3, GABPA (Homo sapiens, UniProt Q06546 1-454); conditions: protein: recombinant; tags: N-terminal GST; dsDNA, one strand shown
# T3 sequence: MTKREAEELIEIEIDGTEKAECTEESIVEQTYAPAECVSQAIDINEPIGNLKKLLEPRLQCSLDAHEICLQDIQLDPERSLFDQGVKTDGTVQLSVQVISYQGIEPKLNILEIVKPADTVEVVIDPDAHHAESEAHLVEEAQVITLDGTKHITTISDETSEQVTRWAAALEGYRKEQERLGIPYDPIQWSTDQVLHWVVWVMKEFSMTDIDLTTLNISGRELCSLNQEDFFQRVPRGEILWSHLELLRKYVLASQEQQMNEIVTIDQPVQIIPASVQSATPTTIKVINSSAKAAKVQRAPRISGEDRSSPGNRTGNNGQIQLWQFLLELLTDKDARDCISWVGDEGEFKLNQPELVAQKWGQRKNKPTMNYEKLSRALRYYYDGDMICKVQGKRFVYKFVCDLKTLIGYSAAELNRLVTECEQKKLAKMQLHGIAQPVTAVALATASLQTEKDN
# How it was run: as §1
# ERG = target: T4, ERG (Homo sapiens, UniProt P11308 1-479); conditions: protein: recombinant; tags: N-terminal GST; dsDNA, one strand shown
# T4 sequence: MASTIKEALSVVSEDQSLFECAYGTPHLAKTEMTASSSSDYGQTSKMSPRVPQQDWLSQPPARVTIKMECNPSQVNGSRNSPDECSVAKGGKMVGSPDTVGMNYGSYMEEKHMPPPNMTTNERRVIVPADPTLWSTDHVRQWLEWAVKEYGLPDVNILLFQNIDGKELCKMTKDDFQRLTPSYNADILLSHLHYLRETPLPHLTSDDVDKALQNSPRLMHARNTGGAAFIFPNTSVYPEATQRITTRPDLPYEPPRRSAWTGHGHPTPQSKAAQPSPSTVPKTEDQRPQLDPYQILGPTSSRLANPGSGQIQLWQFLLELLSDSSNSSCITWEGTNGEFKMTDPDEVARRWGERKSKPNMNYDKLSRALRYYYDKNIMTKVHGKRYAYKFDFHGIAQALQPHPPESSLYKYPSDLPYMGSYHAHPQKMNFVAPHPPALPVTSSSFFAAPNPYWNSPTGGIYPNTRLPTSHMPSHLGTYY
# How it was run: as §1
# ELF1 = ELF1 (Homo sapiens, UniProt P32519 1-619); conditions: protein: recombinant; tags: N-terminal GST; dsDNA, one strand shown
# Chain of ELF1 (P32519 whole entry): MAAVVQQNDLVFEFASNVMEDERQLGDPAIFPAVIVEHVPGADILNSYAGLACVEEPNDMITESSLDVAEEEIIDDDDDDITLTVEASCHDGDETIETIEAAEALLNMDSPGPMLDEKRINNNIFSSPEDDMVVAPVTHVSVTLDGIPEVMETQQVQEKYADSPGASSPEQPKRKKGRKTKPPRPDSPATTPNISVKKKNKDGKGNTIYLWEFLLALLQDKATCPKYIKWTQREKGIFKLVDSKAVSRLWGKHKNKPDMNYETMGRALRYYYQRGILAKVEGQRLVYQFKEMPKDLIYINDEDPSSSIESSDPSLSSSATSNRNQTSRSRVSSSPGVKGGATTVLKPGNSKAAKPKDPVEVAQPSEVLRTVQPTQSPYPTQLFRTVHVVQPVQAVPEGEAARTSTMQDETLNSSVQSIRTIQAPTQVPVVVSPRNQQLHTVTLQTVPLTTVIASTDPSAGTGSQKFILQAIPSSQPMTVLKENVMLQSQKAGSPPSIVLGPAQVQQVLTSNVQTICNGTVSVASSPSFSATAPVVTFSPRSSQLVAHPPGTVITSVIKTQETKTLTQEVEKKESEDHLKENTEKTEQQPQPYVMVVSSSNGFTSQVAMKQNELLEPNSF
# How it was run: as §1
# EHF = target: T5, EHF (Homo sapiens, UniProt Q9NZC4 1-300); conditions: protein: recombinant; tags: N-terminal GST; dsDNA, one strand shown
# T5 sequence: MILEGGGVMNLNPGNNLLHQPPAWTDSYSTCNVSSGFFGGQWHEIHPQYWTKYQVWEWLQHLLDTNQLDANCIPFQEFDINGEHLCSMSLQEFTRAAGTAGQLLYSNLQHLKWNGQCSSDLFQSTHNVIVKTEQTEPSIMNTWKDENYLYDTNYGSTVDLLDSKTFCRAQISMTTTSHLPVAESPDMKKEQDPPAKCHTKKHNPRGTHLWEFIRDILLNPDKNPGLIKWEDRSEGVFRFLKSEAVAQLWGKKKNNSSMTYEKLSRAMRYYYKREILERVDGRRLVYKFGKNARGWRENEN
# How it was run: as §1
# SPI1 = SPI1 (Homo sapiens, UniProt P17947 1-270); conditions: protein: recombinant; tags: N-terminal GST; dsDNA, one strand shown
# How it was run: as §1
# SPIB = SPIB (Homo sapiens, UniProt Q01892 1-262); conditions: protein: recombinant; tags: N-terminal GST; dsDNA, one strand shown
# Chain of SPIB (Q01892 whole entry): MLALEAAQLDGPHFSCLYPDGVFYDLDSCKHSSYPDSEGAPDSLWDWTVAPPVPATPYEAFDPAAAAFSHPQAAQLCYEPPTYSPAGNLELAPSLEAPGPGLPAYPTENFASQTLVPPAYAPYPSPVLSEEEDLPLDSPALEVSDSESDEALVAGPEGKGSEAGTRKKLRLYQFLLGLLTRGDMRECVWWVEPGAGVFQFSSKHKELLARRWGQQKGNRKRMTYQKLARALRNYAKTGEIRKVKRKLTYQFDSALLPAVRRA
# How it was run: as §1
# ELK3 = target: T6, ELK3 (Homo sapiens, UniProt P41970 1-407); conditions: protein: recombinant; tags: N-terminal GST; dsDNA, one strand shown
# T6 sequence: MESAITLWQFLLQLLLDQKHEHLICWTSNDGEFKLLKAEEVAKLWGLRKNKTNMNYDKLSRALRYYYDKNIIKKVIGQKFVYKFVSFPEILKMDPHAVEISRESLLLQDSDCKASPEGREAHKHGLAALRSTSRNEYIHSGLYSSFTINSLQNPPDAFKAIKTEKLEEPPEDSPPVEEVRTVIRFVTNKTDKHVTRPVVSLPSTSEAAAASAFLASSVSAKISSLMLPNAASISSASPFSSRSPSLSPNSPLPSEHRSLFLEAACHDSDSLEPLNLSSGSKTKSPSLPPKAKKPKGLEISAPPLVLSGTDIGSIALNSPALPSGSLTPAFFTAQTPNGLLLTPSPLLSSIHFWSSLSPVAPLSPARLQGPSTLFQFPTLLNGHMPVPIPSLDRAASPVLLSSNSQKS
# How it was run: as §1
# FEV = target: T7, FEV (Homo sapiens, UniProt Q99581 1-238); conditions: protein: recombinant; tags: N-terminal GST; dsDNA, one strand shown
# T7 sequence: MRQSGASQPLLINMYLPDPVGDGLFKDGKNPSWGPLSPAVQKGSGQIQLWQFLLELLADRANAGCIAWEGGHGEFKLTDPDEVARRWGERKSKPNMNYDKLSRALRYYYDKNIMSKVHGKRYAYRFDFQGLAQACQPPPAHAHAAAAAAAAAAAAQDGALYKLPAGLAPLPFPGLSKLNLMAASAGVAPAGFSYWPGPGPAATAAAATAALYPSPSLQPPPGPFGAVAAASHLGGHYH
# How it was run: as §1
# ETV5 = ETV5 (Homo sapiens, UniProt P41161 1-510); conditions: protein: recombinant; tags: N-terminal GST; dsDNA, one strand shown
# Chain of ETV5 (P41161 whole entry): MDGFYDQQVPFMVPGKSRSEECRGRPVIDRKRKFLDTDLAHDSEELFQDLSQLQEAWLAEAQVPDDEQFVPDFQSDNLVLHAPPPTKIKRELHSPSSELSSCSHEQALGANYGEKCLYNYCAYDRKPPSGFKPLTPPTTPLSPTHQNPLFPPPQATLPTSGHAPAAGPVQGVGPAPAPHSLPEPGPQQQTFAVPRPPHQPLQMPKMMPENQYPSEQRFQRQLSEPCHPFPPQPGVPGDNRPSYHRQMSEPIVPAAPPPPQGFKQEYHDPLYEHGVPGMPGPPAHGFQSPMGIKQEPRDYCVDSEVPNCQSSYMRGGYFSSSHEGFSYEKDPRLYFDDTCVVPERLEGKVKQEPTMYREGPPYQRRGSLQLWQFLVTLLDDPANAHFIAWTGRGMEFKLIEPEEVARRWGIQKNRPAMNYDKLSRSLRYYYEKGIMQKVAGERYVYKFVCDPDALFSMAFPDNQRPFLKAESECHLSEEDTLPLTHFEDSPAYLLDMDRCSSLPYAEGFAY
# How it was run: as §1
# HSF1 = HSF1 (Homo sapiens, UniProt Q00613 1-529); conditions: protein: recombinant; tags: N-terminal GST; chain copies: 3; dsDNA, one strand shown
# Chain of HSF1 (Q00613 whole entry): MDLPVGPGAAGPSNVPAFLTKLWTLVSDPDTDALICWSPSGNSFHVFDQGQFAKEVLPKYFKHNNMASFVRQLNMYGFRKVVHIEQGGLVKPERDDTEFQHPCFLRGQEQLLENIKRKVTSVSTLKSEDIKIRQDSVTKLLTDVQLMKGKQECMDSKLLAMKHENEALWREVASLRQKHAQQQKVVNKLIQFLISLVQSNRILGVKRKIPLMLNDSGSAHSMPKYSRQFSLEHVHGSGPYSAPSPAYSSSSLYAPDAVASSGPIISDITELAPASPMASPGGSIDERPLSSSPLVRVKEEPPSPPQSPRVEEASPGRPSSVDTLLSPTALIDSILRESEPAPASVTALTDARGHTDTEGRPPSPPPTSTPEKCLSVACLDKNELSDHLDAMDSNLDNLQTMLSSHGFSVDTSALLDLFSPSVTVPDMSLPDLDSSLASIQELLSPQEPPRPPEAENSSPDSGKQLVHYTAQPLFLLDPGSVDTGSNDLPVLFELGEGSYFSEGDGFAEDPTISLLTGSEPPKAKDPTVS
# How it was run: as §1
# SPIC = target: T8, SPIC (Homo sapiens, UniProt Q8N5J4 1-248); conditions: protein: recombinant; tags: N-terminal GST; dsDNA, one strand shown
# T8 sequence: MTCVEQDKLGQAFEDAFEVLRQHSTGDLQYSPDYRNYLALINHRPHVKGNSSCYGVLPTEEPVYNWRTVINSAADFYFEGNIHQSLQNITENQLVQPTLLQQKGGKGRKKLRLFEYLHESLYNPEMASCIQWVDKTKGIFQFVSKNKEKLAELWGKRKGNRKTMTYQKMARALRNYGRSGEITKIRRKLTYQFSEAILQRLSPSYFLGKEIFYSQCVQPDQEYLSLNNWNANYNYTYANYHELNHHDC
# How it was run: as §1
# ELF4 = ELF4 (Homo sapiens, UniProt Q99607 1-663); conditions: protein: recombinant; tags: N-terminal GST; dsDNA, one strand shown
# Chain of ELF4 (Q99607 whole entry): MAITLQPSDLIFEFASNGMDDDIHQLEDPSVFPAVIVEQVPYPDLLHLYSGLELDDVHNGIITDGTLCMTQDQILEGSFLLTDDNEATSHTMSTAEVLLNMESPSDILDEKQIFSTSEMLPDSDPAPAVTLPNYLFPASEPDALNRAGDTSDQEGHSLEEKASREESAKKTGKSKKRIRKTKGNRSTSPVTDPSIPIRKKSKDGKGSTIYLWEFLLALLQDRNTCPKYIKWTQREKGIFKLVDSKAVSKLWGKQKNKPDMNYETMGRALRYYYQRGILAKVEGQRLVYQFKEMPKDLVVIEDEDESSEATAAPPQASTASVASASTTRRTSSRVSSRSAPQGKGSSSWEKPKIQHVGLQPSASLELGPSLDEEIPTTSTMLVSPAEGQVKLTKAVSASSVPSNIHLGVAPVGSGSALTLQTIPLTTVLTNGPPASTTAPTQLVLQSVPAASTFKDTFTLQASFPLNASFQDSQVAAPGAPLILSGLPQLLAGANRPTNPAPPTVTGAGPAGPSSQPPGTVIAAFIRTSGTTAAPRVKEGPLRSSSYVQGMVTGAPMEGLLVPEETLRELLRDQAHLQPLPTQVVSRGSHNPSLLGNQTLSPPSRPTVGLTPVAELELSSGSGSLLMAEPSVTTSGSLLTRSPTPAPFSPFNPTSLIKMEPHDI
# How it was run: as §1
# ELK4 = target: T9, ELK4 (Homo sapiens, UniProt P28324-2 1-405); conditions: protein: recombinant; tags: N-terminal GST; dsDNA, one strand shown
# T9 sequence: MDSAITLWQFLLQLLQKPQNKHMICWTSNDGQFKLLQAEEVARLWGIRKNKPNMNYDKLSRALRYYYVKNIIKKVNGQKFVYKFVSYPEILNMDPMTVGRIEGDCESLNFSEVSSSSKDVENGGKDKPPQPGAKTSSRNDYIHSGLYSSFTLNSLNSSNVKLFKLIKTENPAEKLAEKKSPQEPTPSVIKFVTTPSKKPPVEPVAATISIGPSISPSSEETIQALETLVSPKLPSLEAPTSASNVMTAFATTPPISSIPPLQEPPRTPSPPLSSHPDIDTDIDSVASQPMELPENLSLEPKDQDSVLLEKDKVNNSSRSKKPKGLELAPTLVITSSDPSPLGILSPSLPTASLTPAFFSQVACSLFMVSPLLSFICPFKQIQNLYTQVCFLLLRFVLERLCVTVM
# How it was run: as §1
# ETV2 = target: T10, ETV2 (Homo sapiens, UniProt O00321 1-342); conditions: protein: recombinant; tags: N-terminal GST; dsDNA, one strand shown
# T10 sequence: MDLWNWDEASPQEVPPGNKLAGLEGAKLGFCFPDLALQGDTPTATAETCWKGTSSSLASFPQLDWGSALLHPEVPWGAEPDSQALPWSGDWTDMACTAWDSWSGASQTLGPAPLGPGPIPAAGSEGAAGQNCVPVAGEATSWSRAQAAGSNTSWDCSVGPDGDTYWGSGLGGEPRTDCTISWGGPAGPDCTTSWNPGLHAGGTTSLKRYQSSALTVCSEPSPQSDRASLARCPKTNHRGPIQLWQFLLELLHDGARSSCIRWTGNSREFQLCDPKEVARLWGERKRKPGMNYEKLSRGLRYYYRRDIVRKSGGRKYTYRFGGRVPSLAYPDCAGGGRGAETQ
# How it was run: as §1
# ELF3 = target: T11, ELF3 (Homo sapiens, UniProt P78545 1-371); conditions: protein: recombinant; tags: N-terminal GST; dsDNA, one strand shown
# T11 sequence: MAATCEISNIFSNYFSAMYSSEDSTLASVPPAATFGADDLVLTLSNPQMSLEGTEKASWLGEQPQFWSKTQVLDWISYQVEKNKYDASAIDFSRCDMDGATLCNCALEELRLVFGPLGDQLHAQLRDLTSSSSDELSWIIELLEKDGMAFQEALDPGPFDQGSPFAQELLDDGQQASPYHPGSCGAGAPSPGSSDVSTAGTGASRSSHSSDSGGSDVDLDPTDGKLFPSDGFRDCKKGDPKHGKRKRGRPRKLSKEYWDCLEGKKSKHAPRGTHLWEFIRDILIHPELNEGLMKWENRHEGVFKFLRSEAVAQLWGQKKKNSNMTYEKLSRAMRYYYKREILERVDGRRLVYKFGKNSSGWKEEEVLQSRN
# How it was run: as §1
# CRX = CRX (Homo sapiens, UniProt O43186 1-299); conditions: protein: recombinant; tags: N-terminal GST; dsDNA, one strand shown
# Chain of CRX (O43186 whole entry): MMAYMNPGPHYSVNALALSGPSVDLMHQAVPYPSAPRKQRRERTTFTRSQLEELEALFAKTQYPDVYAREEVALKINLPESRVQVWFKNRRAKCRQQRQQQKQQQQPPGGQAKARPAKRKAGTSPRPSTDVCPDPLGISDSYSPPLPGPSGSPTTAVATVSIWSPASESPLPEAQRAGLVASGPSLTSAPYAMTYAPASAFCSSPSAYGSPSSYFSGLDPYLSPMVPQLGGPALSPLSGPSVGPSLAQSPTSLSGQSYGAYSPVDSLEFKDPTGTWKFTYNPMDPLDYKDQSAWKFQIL
# How it was run: as §1
# ETV1 = ETV1 (Homo sapiens, UniProt P50549 1-477); conditions: protein: recombinant; tags: N-terminal GST; dsDNA, one strand shown
# Chain of ETV1 (P50549 whole entry): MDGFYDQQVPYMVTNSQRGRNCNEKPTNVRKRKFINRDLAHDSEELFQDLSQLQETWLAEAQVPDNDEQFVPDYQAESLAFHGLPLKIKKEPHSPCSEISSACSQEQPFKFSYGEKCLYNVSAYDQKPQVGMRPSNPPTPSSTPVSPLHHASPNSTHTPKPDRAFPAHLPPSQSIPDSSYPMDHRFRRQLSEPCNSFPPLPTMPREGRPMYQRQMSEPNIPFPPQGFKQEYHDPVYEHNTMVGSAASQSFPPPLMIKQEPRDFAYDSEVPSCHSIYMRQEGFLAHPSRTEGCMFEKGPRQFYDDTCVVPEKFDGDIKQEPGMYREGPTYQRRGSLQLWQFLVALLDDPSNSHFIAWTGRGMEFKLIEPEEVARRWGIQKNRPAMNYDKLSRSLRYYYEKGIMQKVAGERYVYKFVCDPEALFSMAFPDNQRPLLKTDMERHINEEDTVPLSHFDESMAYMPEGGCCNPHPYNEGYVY
# How it was run: as §1
sequence,measurement,setting,value
ATTTGA,binding signal,FLI1,"1.34 fold enrichment (6-mer frequency, TF over GST control)"
same,binding signal,ELK1,"1.1 fold enrichment (6-mer frequency, TF over GST control)"
same,binding signal,GABPA,"1.26 fold enrichment (6-mer frequency, TF over GST control)"
same,binding signal,ERG,"1.23 fold enrichment (6-mer frequency, TF over GST control)"
same,binding signal,ELF1,"1.12 fold enrichment (6-mer frequency, TF over GST control)"
same,binding signal,EHF,"1.27 fold enrichment (6-mer frequency, TF over GST control)"
same,binding signal,SPI1,"1.17 fold enrichment (6-mer frequency, TF over GST control)"
same,binding signal,SPIB,"1.36 fold enrichment (6-mer frequency, TF over GST control)"
same,binding signal,ELK3,"1.05 fold enrichment (6-mer frequency, TF over GST control)"
same,binding signal,FEV,"1.17 fold enrichment (6-mer frequency, TF over GST control)"
same,binding signal,ETV5,"1.16 fold enrichment (6-mer frequency, TF over GST control)"
same,binding signal,HSF1,"1.21 fold enrichment (6-mer frequency, TF over GST control)"
same,binding signal,SPIC,"1.11 fold enrichment (6-mer frequency, TF over GST control)"
same,binding signal,ELF4,"1.21 fold enrichment (6-mer frequency, TF over GST control)"
same,binding signal,ELK4,"1.07 fold enrichment (6-mer frequency, TF over GST control)"
same,binding signal,ETV2,"1.16 fold enrichment (6-mer frequency, TF over GST control)"
same,binding signal,ELF3,"1.16 fold enrichment (6-mer frequency, TF over GST control)"
same,binding signal,CRX,"1.41 fold enrichment (6-mer frequency, TF over GST control)"
same,binding signal,ETV1,"1.2 fold enrichment (6-mer frequency, TF over GST control)"
